Measured values reported in publication PMC5540273 (PLoS ONE, 2017).

How the values were obtained:
Settings in all cases: concentration: 1 μM, replicates: in singlicate; n = 1
MEK5 = system: T1, MEK5
T1 construct: gene MAP2K5

MEK6 = system: T2, MEK6
T2 construct: gene MAP2K6

MELK = system: MELK
MERTK = system: MERTK
MET = system: MET
MINK = system: T3, MINK
T3 construct: gene MINK1

MKK7 = system: MKK7
MKNK1 = system: MKNK1
MKNK2 = system: MKNK2
MLCK = system: T4, MLCK
T4 construct: gene MYLK3

MLK1 = system: T5, MLK1
T5 construct: gene MAP3K9

MLK2 = system: MLK2
MLK3 = system: MLK3
MRCKA = system: MRCKA
MRCKB = system: T6, MRCKB
T6 construct: gene CDC42BPB

MST1R = system: MST1R
MST1 = system: T7, MST1
T7 construct: gene STK4

MST2 = system: T8, MST2
T8 construct: gene STK3

MST3 = system: T9, MST3
T9 construct: gene STK24

MST4 = system: MST4
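Further: KINOMEscan kinase panel screen.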

Structure (SMILES) | %Inh (MEK5) | %Inh (MEK6) | %Inh (MELK) | %Inh (MERTK) | %Inh (MET) | %Inh (MINK) | %Inh (MKK7) | %Inh (MKNK1) | %Inh (MKNK2) | %Inh (MLCK) | %Inh (MLK1) | %Inh (MLK2) | %Inh (MLK3) | %Inh (MRCKA) | %Inh (MRCKB) | %Inh (MST1R) | %Inh (MST1) | %Inh (MST2) | %Inh (MST3) | %Inh (MST4)
O=C(Nc1n[nH]c2cc(-c3cccs3)ccc12)C1CC1 [SB-731284] | 33% | 0% | 0% | 0% | 0% | 67% | 0% | 31% | 28% | 71% | 0% | 27% | 0% | 0% | 0% | 0% | 10% | 0% | 7% | 39%
COc1cc(Nc2nccc(N3CCC(NC(=O)Nc4ccc5c(c4)OCO5)C3)n2)cc(OC)c1OC (stereo not shown) [GSK1379766] | 98.8% | 0% | 0% | 40% | 12% | 0% | 0% | 14% | 66% | 0% | 36% | 0% | 46% | 11% | 0% | 39% | 0% | 32% | 0% | 0%
CN(c1ccc(NC(=O)N2CCN(CCCN3CCOCC3)CC2)cc1)c1ccnc(Nc2ccc(CS(C)(=O)=O)cc2)n1.Cl [GW830899] | 80% | 0% | 0% | 0% | 67% | 0% | 0% | 33% | 0% | 0% | 13% | 29% | 1% | 19% | 15% | 0% | 0% | 0% | 0% | 0%
CNc1nccc(-c2ccc3c(N)n[nH]c3c2)n1 [GSK2206003] | 49% | 9% | 61% | 21% | 0% | 59% | 0% | 41% | 97.9% | 76% | 4% | 0% | 10% | 0% | 0% | 10% | 30% | 0% | 13% | 0%
CC(C)NCC(Cc1ccccc1)NC(=O)c1cc(Br)c(-c2ccnc3[nH]ccc23)s1.Cl.Cl (stereo not shown) [GSK1383281] | 3% | 79% | 97.5% | 39% | 17% | 37% | 0% | 0% | 90.5% | 13% | 4% | 0% | 0% | 25% | 89% | 43% | 0% | 0% | 0% | 26%
Cl.Cl.NC(CNC(=O)c1cc(Br)c(-c2ccnc3[nH]ccc23)s1)c1ccccc1 (stereo not shown) [GSK1322949] | 59% | 0% | 74% | 58% | 22% | 69% | 0% | 68% | 99.9% | 70% | 0% | 0% | 0% | 29% | 93.7% | 5% | 0% | 26% | 5% | 3%
Cc1cccc(Nc2nc(NCCN)ncc2C(N)=O)c1 [GSK1292139] | 99.2% | 19% | 1% | 3% | 29% | 87% | 0% | 13% | 15% | 14% | 85% | 0% | 61% | 2% | 0% | 14% | 35% | 38% | 23% | 23%
CN(c1ccc2c(c1)nc(NCc1ccccc1)n2C)c1ccnc(Nc2ccc(CS(C)(=O)=O)cc2)n1.Cl [GW811603] | 89% | 0% | 17% | 36% | 46% | 0% | 23% | 54% | 43% | 0% | 12% | 17% | 2% | 11% | 0% | 23% | 24% | 2% | 0% | 0%
O=C(Nc1n[nH]c2nc(-c3ccccc3O)ccc12)C1CC1 [SB-711880] | 63% | 0% | 0% | 27% | 0% | 74% | 0% | 0% | 38% | 57% | 0% | 0% | 0% | 4% | 0% | 10% | 0% | 16% | 0% | 20%
CN(C)CCOc1ccc(-c2cc(-c3ccc(Cl)c(O)c3)c(-c3ccncc3)[nH]2)cc1.Cl.Cl [SB-684387] | 21% | 0% | 15% | 0% | 43% | 36% | 0% | 7% | 4% | 13% | 0% | 0% | 0% | 8% | 5% | 34% | 0% | 17% | 0% | 0%
N#Cc1cnc2cc(-c3cnc(CNCCN4CCOCC4)s3)ccc2c1Nc1ccc(Oc2ccccc2)cc1 [GW664114] | 99.9% | 0% | 15% | 72% | 7% | 95.2% | 6% | 6% | 6% | 0% | 78% | 17% | 83% | 9% | 0% | 86% | 20% | 12% | 34% | 18%
COc1cccc(CC(=O)N2CCc3cc(-c4cn(C)c5ncnc(N)c45)ccc32)c1 [GSK2608899] | 99.7% | 0% | 13% | 75% | 75% | 19% | 0% | 9% | 14% | 10% | 32% | 41% | 20% | 2% | 0% | 45% | 98.8% | 100% | 31% | 27%
CCNc1nccc(-c2c(-c3ccc(F)cc3)ncn2C2CCN(C)CC2)n1 | 19% | 15% | 11% | 25% | 0% | 30% | 0% | 0% | 0% | 0% | 0% | 7% | 0% | 0% | 0% | 0% | 0% | 38% | 21% | 0%
COC(=O)Nc1nc2ccc(Oc3ccc(CC(=O)Nc4cc(C(F)(F)F)ccc4F)cc3)cc2[nH]1 [GW680903] | 31% | 0% | 0% | 44% | 0% | 0% | 8% | 13% | 3% | 0% | 0% | 0% | 0% | 39% | 0% | 34% | 0% | 0% | 4% | 0%
O=C(Nc1n[nH]c2nc(-c3ccccc3)ccc12)C1CC1 [SB-708999] | 76% | 0% | 13% | 27% | 0% | 71% | 31% | 30% | 1% | 62% | 0% | 11% | 5% | 8% | 0% | 0% | 3% | 0% | 3% | 41%
Nc1ncc(-c2ccc3nccc(-c4ccncc4)c3c2)cc1S(=O)(=O)N1CCCCC1 [GSK1693850] | 50% | 12% | 36% | 35% | 0% | 31% | 0% | 2% | 6% | 0% | 0% | 0% | 7% | 12% | 0% | 35% | 8% | 25% | 29% | 0%
COc1cccc(C2=C(Nc3cccc(O)c3)C(=O)NC2=O)c1 [SB-390771] | 71% | 2% | 27% | 18% | 21% | 18% | 20% | 11% | 5% | 0% | 21% | 0% | 4% | 18% | 0% | 0% | 13% | 12% | 0% | 7%
